# Values joined by “and” are separate entries in the source; they are usually repeats but may differ in a detail not shown here. Equal entries are not always repeated. Active and inactive are the calls of the source. Unless noted, the rule behind the calls is not given here.
# System: not listed separately
# Assay: reducers of polyQ inclusions in PC12 cells, cell-based, NGF-treated PC12, GFPQ80 (AID 1614);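 note: lower means fewer inclusions and 0 means no inclusions at all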
# Settings: PC12 NGF-treated GFP-polyQ80 inclusion reduction
row,Compound,inclusion score
1,COC(=O)[C@H](c1ccccc1Cl)N1CCc2sccc2C1,2
2,CC(C)NCC(O)COc1cccc2ccccc12 (centres undefined),2
3,CN(C)c1nc(N(C)C)nc(N(C)C)n1,2
4,C[N+]1(C)CCCC(OC(=O)C(O)(c2ccccc2)c2ccccc2)C1 (centres undefined),2
5,CC(C(=O)O)c1ccc(-c2ccccc2)c(F)c1 (centres undefined),2
6,CC(C)NCC(O)COc1ccc(CC(N)=O)cc1 (centres undefined),2
7,Nc1ncnc2c1ncn2[C@@H]1O[C@H](CO)[C@@H](O)[C@@H]1O,1.5

# System: not listed separately
# Assay: suppressors of polyglutamine aggregation in yeast, 75Q-TubH (AID 1616)
# Settings: S. cerevisiae 75Q-TubH polyglutamine aggregation suppression; stronger effect = higher value
row,Compound,aggregation suppression score
1,COC(=O)[C@H](c1ccccc1Cl)N1CCc2sccc2C1,1.88
2,CC(C)NCC(O)COc1cccc2ccccc12 (centres undefined),0.965
3,CN(C)c1nc(N(C)C)nc(N(C)C)n1,1.21
4,C[N+]1(C)CCCC(OC(=O)C(O)(c2ccccc2)c2ccccc2)C1 (centres undefined),1.44
5,CC(C(=O)O)c1ccc(-c2ccccc2)c(F)c1 (centres undefined),0.00404
6,CC(C)NCC(O)COc1ccc(CC(N)=O)cc1 (centres undefined),1.39
7,Nc1ncnc2c1ncn2[C@@H]1O[C@H](CO)[C@@H](O)[C@@H]1O,0.666

# System: not listed separately
# Assay: circadian clock period modulators, cell-based, LOPAC library, luminescence reporter (AID 2774);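 note: values are relative to mean of DMSO wells on each plate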
# Settings: circadian reporter cells, at 7 µM, actives lie on both sides
row,Compound,period change
1,CNCCC(Oc1ccc(C(F)(F)F)cc1)c1ccccc1 (centres undefined),-0.16 h (inactive)
2,COc1ccc(/C=C/C(=O)Nc2ccccc2C(=O)O)cc1OC,-0.165 h (inactive)
3,CC(C)NCC(O)COc1cccc2ccccc12 (centres undefined),-0.115 h (inactive)
4,O=[N+]([O-])c1cccc2cn[nH]c12,-0.295 h (inactive)
5,CN(C)c1nc(N(C)C)nc(N(C)C)n1,-0.095 h (inactive)
6,CC1=C(/C=C/C(C)=C/C=C/C(C)=C\C(=O)O)C(C)(C)CCC1,0.45 h (inactive)
7,CC(C)NCC(O)COc1ccc(CC(N)=O)cc1 (centres undefined),0.015 h (inactive)
8,O=c1ccc2ccc(O)c(O)c2o1,0.03 h (inactive)

# System: not listed separately
# Assay: hESC survival regulators, cell-based (AID 493140);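 note: cells exposed to compounds for four days before counting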
# Settings: human embryonic stem cell survival screen; stronger effect = higher value
row,Compound,survival
1,CNCCC(Oc1ccc(C(F)(F)F)cc1)c1ccccc1 (centres undefined),3.58 (inactive)
2,CC(C)NCC(O)COc1cccc2ccccc12 (centres undefined),5.92 (inactive) and 9.92 (inactive) and 3.58 (inactive)
3,CN(C)c1nc(N(C)C)nc(N(C)C)n1,2.92 (inactive)
4,C[N+]1(C)CCCC(OC(=O)C(O)(c2ccccc2)c2ccccc2)C1 (centres undefined),8 (inactive)
5,CC1=C(/C=C/C(C)=C/C=C/C(C)=C\C(=O)O)C(C)(C)CCC1,10.8 (inactive) and 52.6 (inactive)
6,CC(C(=O)O)c1ccc(-c2ccccc2)c(F)c1 (centres undefined),4.67 (inactive)
7,CC(C)NCC(O)COc1ccc(CC(N)=O)cc1 (centres undefined),4.33 (inactive)

# System: not listed separately
# Assay: liver-stage malaria parasite growth inhibition, primary screen, cell-based, HepG2, luciferase luminescence, HepG2 viability (AID 624349; in the data active = parasite load remaining mostly below about 12%, no sharp cut-off; inactive = mostly above about 10%;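 note: 100% = mean of DMSO negative control wells on the same plate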)
# Settings: P. berghei liver stage in HepG2, luciferase luminescence, concentration not given here; parasite load remaining: stronger effect = lower value; viability: measured here: HepG2 viability without parasites
Compound,viability,parasite load remaining
COc1ccc(/C=C/C(=O)Nc2ccccc2C(=O)O)cc1OC,99.2% and 76.6% and 140%,13.7% (inactive) and 10.8% (inactive) and 12.8% (inactive)
O=[N+]([O-])c1cccc2cn[nH]c12,68.7%,55.2% (inactive)
Cc1occc(=O)c1O,68.2%,65.4% (inactive)
COc1ccc(-c2cc(=O)c3c(OC)c(OC)c(OC)c(OC)c3o2)cc1OC,66.9%,46.2% (inactive)
COc1ccc(C[C@H](N)C(=O)N[C@H]2[C@@H](O)[C@H](n3cnc4c(N(C)C)ncnc43)O[C@@H]2CO)cc1,17.9% and 1%,-0.025% (inactive) and -0.34% (inactive)
Cc1cccc(C)c1NC(=O)C1CCCCN1C (centres undefined),85.7% and 198% and 72.6%,174% (inactive) and 77.7% (inactive) and 69.1% (inactive)
CCCCC(=O)N(Cc1ccc(-c2ccccc2-c2nn[nH]n2)cc1)[C@H](C(=O)O)C(C)C,89.7% and 98.7% and 73.8%,147% (inactive) and 47.5% (inactive) and 92.3% (inactive)

# System: Hepatitis C virus NS3 helicase
# Assay: HCV NS3 helicase inhibitors, primary screen, biochemical, fluorescence polarization, LOPAC1280 library (AID 687035; in the data active = inhibition above about 37%)
# Settings: Purified HCV NS3 helicase, Cy5-dT15 ssDNA binding fluorescence polarization; stronger effect = higher value; concentration not given here
row,Compound,inhibition
1,CNCCC(Oc1ccc(C(F)(F)F)cc1)c1ccccc1 (centres undefined),-3% (inactive)
2,COc1ccc(/C=C/C(=O)Nc2ccccc2C(=O)O)cc1OC,1% (inactive)
3,CC(C)NCC(O)COc1cccc2ccccc12 (centres undefined),-4% (inactive)
4,O=[N+]([O-])c1cccc2cn[nH]c12,-1% (inactive)
5,CN(C)c1nc(N(C)C)nc(N(C)C)n1,0% (inactive)
6,CC1=C(/C=C/C(C)=C/C=C/C(C)=C\C(=O)O)C(C)(C)CCC1,1% (inactive)
7,CC(C)NCC(O)COc1ccc(CC(N)=O)cc1 (centres undefined),-1% (inactive)
8,O=c1ccc2ccc(O)c(O)c2o1,0% (inactive)

# System: not listed separately
# Assay: Cy5 fluorescence quenching or enhancement artefacts, artefact control for HCV NS3 helicase inhibitor project, biochemical, LOPAC1280 (AID 687037)
# Settings: Cy5-DNA-NS3h complex fluorescence interference counterscreen
row,Compound,fluorescence ratio (interference)
1,CNCCC(Oc1ccc(C(F)(F)F)cc1)c1ccccc1 (centres undefined),1 (inactive)
2,COc1ccc(/C=C/C(=O)Nc2ccccc2C(=O)O)cc1OC,1 (inactive)
3,CC(C)NCC(O)COc1cccc2ccccc12 (centres undefined),1 (inactive)
4,O=[N+]([O-])c1cccc2cn[nH]c12,1 (inactive)
5,CN(C)c1nc(N(C)C)nc(N(C)C)n1,0.9 (inactive)
6,CC1=C(/C=C/C(C)=C/C=C/C(C)=C\C(=O)O)C(C)(C)CCC1,0.9 (inactive)
7,CC(C)NCC(O)COc1ccc(CC(N)=O)cc1 (centres undefined),0.9 (inactive)
8,O=c1ccc2ccc(O)c(O)c2o1,1.1 (inactive)
